Assay results as given in PubChem BioAssay (NCI).
Values joined by “and” are separate entries in the source; they are usually repeats but may differ in a detail not shown here. Equal entries are not always repeated. This is part of a sample that, as a whole, favours compounds with a hit. Of some 83,000 tested, about 20% had one in any assay.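 For each line, cells grew in 96-well plates with the test compound present at a single concentration for 48 hours.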 A number with no mark means an inactive call. Active and inactive are the calls of the source. Rule for the calls: active = growth percent below 10; inactive = the rest.

Tested on: MDA-MB-468 breast
Experiment: NCI-60 one-dose screen, 48 h (100 = growth as untreated, 0 = no growth, -100 = all killed)
Conditions: 10 µM unless noted

| SMILES | growth |
| --- | --- |
| C=C1C(=O)O[C@H]2[C@H]1CC/C(COC(=O)NCc1cc3ccccc3[nH]1)=C\CC[C@@]1(C)O[C@@H]21 | 19.3% |
| O=C(NNc1cnccn1)c1nc2cc(F)ccc2n2cccc12 | -21.7% (active) |
| COc1ccc(-c2cc(-c3cc(OC)ccc3O)[nH]c(=O)c2C#N)cc1 | 59.5% |
| COc1ccc(/C(C#N)=C/c2ccccc2OC)cc1 | -14% (active) |
| Clc1ccc2[nH]cc(-c3nc(-c4c[nH]c5ncccc45)cs3)c2c1 | 45.2% |
| CC(C)(CO)N(CCO)CCO | 95.1% |
| COC(=O)c1cc(Br)ccc1O | 93% |
| Cc1cc(NCCN(C(C)C)C(C)C)nc(/N=C(\N)Nc2ccc(Cl)c(C(F)(F)F)c2)n1 | -98.6% (active) |
| C=C(C)[C@@H]1CC[C@]2(COC(=O)c3ccccc3C(=O)O)CC[C@]3(C)[C@H](CC[C@@H]4[C@@]5(C)CC[C@H](OC(=O)c6ccccc6C(=O)O)C(C)(C)[C@@H]5CC[C@]43C)[C@@H]12 | -22.5% [100 µM] (active) |
| OC(c1ccccc1)C(NC(Cc1ccccc1)c1ccccc1)c1ccccc1 (stereo not given) | 89.3% |
| COc1ccc(-n2c(N)c(-c3nc4ccccc4[nH]3)cc(C#N)c2=O)cc1 | 93.1% |
| Cc1ccc(/C=C/c2c(C(=O)/C=C/c3ccc(Cl)cc3)c(C)nc3ccccc23)cc1 | -23.3% (active) |
| C#CCOc1ccccc1C(Nc1ccccc1)c1nnnn1C1CCCCC1 (stereo not given) | 93.7% |
| CCN(CC)CCCC(C)Nc1ccnc(/C=C/c2ccc(Cl)cc2)c1 (stereo not given) | -84.5% (active) |
| Cc1ccc2cccc([N+](=O)[O-])c2n1 | 107% and 100% |
| N#Cc1cccc(OCc2nc(N)nc(N)c2-c2ccc(Cl)c(Cl)c2)c1 | 19.3% |
| COc1ccc(/C=N/Nc2ccnc3cc(Cl)ccc23)cc1Cl | -71.9% (active) |
| CCOC(=O)NC(N)=O | 105% and 98.7% |
| OCC1CCC(O)C(CO)N1 (stereo not given) | 104% |
| COc1cc(-c2cc(-c3nc4cc(Cl)c(Cl)cc4[nH]3)[nH]n2)cc(OC)c1OC | 51.7% |

| SMILES | growth |
| --- | --- |
| CCCCCOC(=O)Nc1nc(=O)n(C2O[C@H](C)[C@@H](O)[C@H]2O)cc1F (stereo not given in full) | 99.1% |
| COc1ccc([C@H]2[C@@H](F)C(=O)N2c2cc(OC)c(OC)c(OC)c2)cc1F | 23% |
| CN(C[C@H]1Cc2c(cccc2N2CCN(c3ncccn3)CC2)CN1)[C@H]1CCCc2cccnc21 | 37.6% |
| N#Cc1c(NC(=O)NCc2ccccc2)sc2c1CCCCC2 | -25.9% (active) |
| CCCCCCCCCCCCCCCCCCOc1ccccc1N | 101% |
| CCCCCCCCCCC1OC(C)CC(C)O1 (stereo not given) | 98.5% |
| CN(C)CCCN(c1nc(C(Cl)(Cl)Cl)ns1)c1nc(C(Cl)(Cl)Cl)ns1 | 14.5% |
| O=C(/C=C/c1ccc(F)cc1)N1CCN(C(=O)/C=C/c2ccc(C(F)(F)F)cc2)CC1 | 117% |
| NNC(=O)c1sc2nc(-c3cnccn3)cc(-c3cccs3)c2c1N | 97.2% |
| CCn1nc(C#Cc2c(C)ccc3c(Nc4ccc(Cl)cc4)nccc23)c2c(N)ncnc21 | 27.1% |
| CCC1(c2ccccc2)Oc2ccccc2-n2c(C#N)c3ccccc3c2C1=O (stereo not given) | 104% |
| COc1cccc(/C=C2\Oc3cc(OCCCN4CCCC4)ccc3C2=O)c1 | 69.4% |
| O=C1CCC(C(=O)N/N=C/c2cc(F)ccc2F)N1 (stereo not given) | 111% |
| COc1ccc(Nc2ncc(Br)c(NCCCNC(=O)C3CCCC3)n2)cc1 | 54.5% |
| CN1CCN(C(=O)OCc2nc3c(N4CCOCC4)nc(-c4ccccc4)nc3n2C)CC1 | -59% (active) |
| COc1cccc(-c2nn(-c3ccccc3)cc2-c2ccnc(NCCCNS(=O)(=O)c3cccc(F)c3)c2)c1 | -10.1% (active) |
| O=C(CSc1nnc(-c2ccc(Cl)cc2)n1-c1ccccc1)Nc1ccccc1Cl | 78.5% |
| O=S(=O)(NCCNc1nccc(-c2c(-c3ccc(F)cc3)nc3sccn23)n1)c1ccc2ccccc2c1 | 76.4% |
| COc1ccc(C2Nc3ccccc3-n3cccc32)cc1 (stereo not given) | 108% |
| CS(=O)(=O)c1ccc(-c2nc3ccccn3c2C=Nc2ccc(Cl)cc2)cc1 | 98.1% |
